Source: PubChem BioAssay (several laboratories)
An excerpt weighted towards active compounds, which were near 0.81% of everything screened.
Keap1 Nrf2 FP = Keap1-Nrf2 protein-protein interaction inhibitors, primary screen, biochemical, fluorescence polarization, single point; Kelch-like ECH-associated protein 1 (Homo sapiens), Q14145; Keap1 Kelch-Nrf2 peptide fluorescence polarization, 1536-well; inhibition, % at 9.4 µM; actives 0.15% (n = 340,000); in the data active = inhibition above about 12%;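 also: human Keap1 Kelch domain with fluorescein labeled Nrf2 9mer peptide probe; higher means more block of Keap1 binding to Nrf2 peptide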
IDE inh = human IDE inhibitors in live cells, primary screen, fluorescence polarization, HEK cells, FAbetaB substrate. AID 434962, 2010. inhibition, % at 5.59 µM. actives 0.41% (n = 320,000). FAbetaB cleavage;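 active = percent inhibition above the average of all tested compounds plus 3 SD, set per screening campaign, cut at about 16% in these data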;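 also: IDE supplied by intact live HEK cells; FP after avidin binding of uncleaved biotin substrate so inhibition keeps polarization high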
Target sequence (P14735 whole entry, looked up): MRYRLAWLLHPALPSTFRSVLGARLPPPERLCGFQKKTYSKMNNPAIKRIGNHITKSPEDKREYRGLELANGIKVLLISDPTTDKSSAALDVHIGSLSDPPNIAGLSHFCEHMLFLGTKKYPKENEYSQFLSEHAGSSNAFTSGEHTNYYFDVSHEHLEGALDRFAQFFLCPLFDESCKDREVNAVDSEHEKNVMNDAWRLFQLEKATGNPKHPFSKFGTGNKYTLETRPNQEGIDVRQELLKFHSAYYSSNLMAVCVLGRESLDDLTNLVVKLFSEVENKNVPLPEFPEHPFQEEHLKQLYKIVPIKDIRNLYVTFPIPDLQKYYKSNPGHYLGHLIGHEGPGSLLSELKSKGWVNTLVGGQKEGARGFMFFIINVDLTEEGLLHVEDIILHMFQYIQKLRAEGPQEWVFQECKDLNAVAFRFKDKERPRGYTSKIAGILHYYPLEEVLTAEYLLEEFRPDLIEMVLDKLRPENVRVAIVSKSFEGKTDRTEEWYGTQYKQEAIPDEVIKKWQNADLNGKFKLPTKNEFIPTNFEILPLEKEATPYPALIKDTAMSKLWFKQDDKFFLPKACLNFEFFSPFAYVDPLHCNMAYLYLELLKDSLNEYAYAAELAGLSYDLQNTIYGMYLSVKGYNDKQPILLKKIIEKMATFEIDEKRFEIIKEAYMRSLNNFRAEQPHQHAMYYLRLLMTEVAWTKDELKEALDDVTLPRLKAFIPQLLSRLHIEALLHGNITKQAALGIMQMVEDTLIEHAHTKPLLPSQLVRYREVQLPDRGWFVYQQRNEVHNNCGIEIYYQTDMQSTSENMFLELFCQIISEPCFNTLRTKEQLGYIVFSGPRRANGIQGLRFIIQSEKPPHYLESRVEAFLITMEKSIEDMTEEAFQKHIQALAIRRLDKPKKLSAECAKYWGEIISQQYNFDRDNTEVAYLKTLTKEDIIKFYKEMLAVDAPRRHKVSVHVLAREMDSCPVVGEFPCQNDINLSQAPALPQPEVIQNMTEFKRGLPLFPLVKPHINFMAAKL
RTF Ca sens inh = cardiac RTF calcium sensitivity inhibitors, primary screen, biochemical, IANBD-TnC fluorescence, EC70 calcium. Troponin I, cardiac muscle (Homo sapiens) + Troponin T, cardiac muscle (Homo sapiens) + …. IANBD-labeled cardiac RTF, Ca2+ fluorescence. inhibition, % at 7.15 µM. actives 0.12% (n = 340,000);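 active = inhibition above the mean inhibition of all tested compounds plus 3 SD, cut at about 17% in these data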;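 also: assay run at fixed EC70 calcium of 1.6 mM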
LANA DNA inh = inhibitors of KSHV C-LANA binding to DNA, primary screen, biochemical, fluorescence polarization, FAM-LBS DNA, MBP-C-LANA, single point | Kaposi's sarcoma herpesvirus LANA C-terminal domain (residues 932-1162) DNA binding | inhibition, % at 9 µM | actives 0.078% (n = 340,000);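 active = highest replicate inhibition at or above 60% at 9 µM, even if other replicates fall short; inactive = all replicates below 60% inhibition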
RTF Ca sens act = cardiac RTF calcium sensitivity activators, primary screen, biochemical, IANBD-TnC fluorescence, EC20 calcium; Troponin I, cardiac muscle (Homo sapiens) + Troponin T, cardiac muscle (Homo sapiens) + …; IANBD-labeled TnC RTF fluorescence at EC20 calcium; 0% EC20 calcium, 100% full calcium; activation, % at 7.2 µM; actives 0.24% (n = 340,000);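 active = activation above the mean over all tested compounds plus 3 SD, cut at about 30% in these data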;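 also: rise in fluorescence read as greater calcium sensitivity of cardiac thin filaments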
IDE act = human IDE activators in live cells, primary screen, fluorescence polarization, HEK cells, FAbeta-B substrate | activation, % at 5.96 µM | Insulin-degrading enzyme (Homo sapiens), P14735 | actives 0.073% (n = 340,000) | AID 493087, 2011 | FAbeta-B cleavage; 0% vehicle, 100% cell-free pure enzyme wells;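 active = activation above the mean of all tested compounds plus 3 SD, set per screening campaign, cut at about 17% in these data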
IDE cell inh cf = human IDE inhibitors in live cells, confirmation, fluorescence polarization, HEK cells, FAbetaB substrate; inhibition, % at 5.59 µM; FAbetaB cleavage; AID 435028, 2010; actives 51% (n = 1,200); shares compounds with IDE inh;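 active = mean inhibition across triplicate wells above the cutoff set by the earlier primary insulin-degrading enzyme screen, cut at about 16% in these data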
HEK cytotox = cytotoxicity in HEK cells, cytotoxicity control for IDE inhibitor project, cell-based, luminescence; AID 449730, 2010; inhibition, % at 5.59 µM; actives 28% (n = 1,200); HEK293 cytotoxicity, ATP luminescence; shares compounds with IDE inh; in the data active = inhibition above about 22%
IDE FP artifact = fluorescent or optically active artefacts, dose response, artefact control for IDE inhibitor project, biochemical, fluorescence polarization | shares compounds with IDE inh | FP counterscreen for fluorescent artifacts, IDE probe project | IC50, µM | 30 tested, under 10 active | AID 588718, 2011; call rule not given here
A number is an active result; 0 = inactive; - = not tested or not shown.

SMILES	Keap1 Nrf2 FP	IDE inh	RTF Ca sens inh	LANA DNA inh	RTF Ca sens act	IDE act	IDE cell inh cf	HEK cytotox	others
COc1cccc(NC(=O)N2CCN(c3nc(-c4cccc(OC)c4)cs3)CC2)c1	0	19	0	0	0	0	0	30
COCCN1CC(CNC(=O)c2cc(COc3ccc(C)c(C)c3)on2)CC1=O (stereo not drawn)	0	17	0	0	0	0	0	0
COc1cccc(OC)c1C(=O)N1CCN(C(=O)c2ccc(-c3ccccc3)cc2)CC1	0	0	0	0	0	0	-	-
Fc1ccc(C[n+]2csc3ccccc32)cc1	0	0	0	0	0	0	-	-
COc1cc(-n2c(=O)c3ccccc3n(Cc3cc(=O)n4ccccc4n3)c2=O)cc(OC)c1OC	0	0	0	0	0	0	-	-
CN1/C(=C\C=C(/C#N)C(=O)Nc2ccccc2F)C(C)(C)c2ccccc21	0	25	0	0	39	0	35	0
CCc1nnc(NC(=O)CSc2nc3c(c(=O)n2C)SC(C)C3)s1 (stereo not drawn)	0	17	0	0	0	0	0	0
Cc1cc2nc(/C(C#N)=C\c3ccc(-c4ccccc4C(=O)O)o3)[nH]c2cc1C	0	31	0	0	52	0	134	0
COc1ccc(NC(=O)C2CC(=O)N/C(=N/NC(=O)c3ccc(Cl)cc3)S2)cc1 (stereo not drawn)	0	0	0	0	0	0	-	-
C=CCNC(=O)/C(C#N)=C\c1cc(Cl)c(O)c(OCC)c1	0	0	0	0	0	0	-	-
O=C1/C(=C\c2ccc(O)cc2)SC(=S)N1/N=C/c1ccc(O)cc1	0	75	0	0	0	0	98	0
COc1ccc(C(=O)N2CCN(C(=O)C3COc4ccccc4O3)CC2)cc1OC (stereo not drawn)	0	17	0	0	0	0	16	0	IDE FP artifact=0
CC1CCN(c2c(NCc3ccc(C(=O)N4c5ccccc5CC4C)cc3)c(=O)c2=O)CC1 (stereo not drawn)	0	38	0	0	0	0	32	0
CCOc1ccccc1C(=O)NC(C(=O)Nc1cccc(S(N)(=O)=O)c1)C(C)C (stereo not drawn)	0	0	0	0	0	0	-	-
Cc1ccc2nc3c(cc(C(=O)NC4CCCC4)c(=N)n3C3CCCCC3)c(=O)n2c1	0	0	0	0	0	0	-	-
N#CC12C(=O)NC(=O)C1(C#N)C21CCCC1 (stereo not drawn)	0	-	0	0	0	0	-	-
Cc1cc([N+](=O)[O-])cc(C)c1OCC(=O)N/N=C/c1ccc(OC(=O)c2ccccc2)cc1	0	20	0	0	0	0	0	0
COc1cccc(-c2csc(N3CCN(C(=O)Nc4ccccc4Cl)CC3)n2)c1	0	0	0	0	0	0	-	-
O=C(NN1C(=O)/C(=C/c2cccc(O)c2)SC1=S)c1ccccc1O	0	0	0	0	0	0	-	-
C=CCn1c(SCC(=O)N2CCN(C(=O)c3ccco3)CC2)nc2sc(CC)cc2c1=O	0	21	0	0	0	0	0	0
COc1ccc(/C=C2\SC(=O)NC2=S)cc1OC	0	68	0	0	0	0	0	0
COc1ccccc1CN1C[C@@H]2C[C@@H](c3ccc4nsnc4c3)N3CCC[C@@]23C1=O	0	19	0	0	0	0	0	0
CC(=Nc1cccc(C)c1)c1sc2ccccc2c1O	0	16	0	0	0	0	29	0
CC(C)(C)C(=O)/C=c1\s/c(=C\c2ccc(-c3ccc([N+](=O)[O-])cc3)o2)c(=O)n1CC(=O)NC(N)=O	0	22	0	0	54	0	78	26
C[C@H]1CN([C@@H](C)CO)C(=O)c2cccc(NC(=O)C3CC3)c2O[C@H]1CN(C)C(=O)Nc1ccc2c(c1)OCO2	0	0	0	0	0	0	-	-
SMILES	Keap1 Nrf2 FP	IDE inh	RTF Ca sens inh	LANA DNA inh	RTF Ca sens act	IDE act	IDE cell inh cf	HEK cytotox	others
Cc1cccc(OCC(=O)NCC(=O)N/N=C/c2cc(Br)ccc2OCc2ccccc2)c1	0	32	0	0	0	0	0	0
Nc1c(/C=C2\C=Nc3ccccc32)c(=O)nc2sc(CC(=O)N3CCOCC3)nn12	0	0	0	0	0	0	-	-
Cc1ccc2nc(/C(C#N)=C\c3ccc(N4CCOCC4)o3)[nH]c2c1	0	48	0	0	152	0	26	27
Cc1ccc2nc(/C(C#N)=C/c3ccc(-c4ccccc4C(=O)O)o3)[nH]c2c1	0	85	0	0	0	0	115	0
Cc1ccc(C(=O)NCC(=O)OC(C)C(=O)NCCC2=CCCCC2)cc1C (stereo not drawn)	0	0	0	0	0	0	-	-
COc1ccccc1NS(=O)(=O)c1cccc(C(=O)N(C)Cc2cccs2)c1	0	0	0	0	0	0	-	-
CC(C)C(=O)c1cc2c(cc1NC(=O)c1ccccc1)OCCO2	0	0	0	0	31	0	-	-
O=C(CCC(=O)N1CCOc2ccccc21)Nc1ccccc1Br	0	0	0	0	0	0	-	-
O=C(N/N=C/c1ccc([N+](=O)[O-])o1)C(=O)Nc1ccc(C(=O)O)cc1	0	0	0	0	0	0	-	-
O=C(NCc1ccco1)c1cccc2c1C(=O)c1ccc(N3CCC(Cc4ccccc4)CC3)cc1S2(=O)=O	0	46	0	0	117	0	45	43
CSc1cccc(N2CC(C(=O)Nc3ccccc3N3CCCC3)CC2=O)c1 (stereo not drawn)	0	16	0	0	0	0	0	0
COc1ccccc1N1C(=O)c2cccc3c(N(C)CCO)ccc(c23)C1=O	0	45	0	0	52	0	47	0
NS(=O)(=O)c1ccc(-c2ccc(/C=N/Nc3ccc(C(=O)O)cc3)o2)cc1	0	0	0	0	0	0	-	-
O=C(/C=C/c1ccccc1Cl)Nc1ccc(-c2nnc3n2CCCCC3)cc1	0	31	0	0	0	0	0	0
Cc1c(C(=O)Nc2ccc(-c3nnc4n3CCCCC4)cc2)oc2c1ccc1ccccc12	0	23	0	0	0	0	0	39
N#C/C(=C\c1ccc(Sc2ccccc2)o1)c1nc2ccccc2[nH]1	0	21	0	0	0	0	0	0
O=C(Nc1ccc(-c2nc3ccccc3o2)cc1)c1ccc2c(c1)OCO2	0	0	0	0	0	18	-	-
COc1ccc(C(CC(=O)N2CCCC2)C(C)C)cc1 (stereo not drawn)	0	0	0	0	0	0	-	-
